Results on 38 molecules are retold here after PubChem BioAssay (EPA / NIEHS).

Results filed as inconclusive are left out. Active and inactive are the calls of the source. Rule for the calls: active = hit-call score of the fitted dose curve at least 0.9, where 1 is the maximum; inconclusive = response in the unintended direction; inactive = score below 0.9.

human RAR-related Orphan Receptor beta (RORb), RORB (gene 6096), sequence (Q92753 whole entry, looked up, the tested form may be a part): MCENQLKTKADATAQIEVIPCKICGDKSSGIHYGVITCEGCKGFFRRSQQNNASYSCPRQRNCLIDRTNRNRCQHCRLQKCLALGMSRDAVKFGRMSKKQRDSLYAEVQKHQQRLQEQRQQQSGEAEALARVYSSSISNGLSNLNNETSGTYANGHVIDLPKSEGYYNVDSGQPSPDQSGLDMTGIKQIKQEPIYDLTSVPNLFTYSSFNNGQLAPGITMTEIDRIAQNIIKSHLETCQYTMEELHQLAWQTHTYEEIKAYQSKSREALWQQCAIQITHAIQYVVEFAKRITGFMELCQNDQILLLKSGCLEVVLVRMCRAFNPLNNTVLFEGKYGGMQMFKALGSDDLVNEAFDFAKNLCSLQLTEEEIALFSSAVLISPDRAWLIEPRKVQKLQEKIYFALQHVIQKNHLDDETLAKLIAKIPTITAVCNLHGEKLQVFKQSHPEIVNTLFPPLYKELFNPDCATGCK
human Retinoic Acid Receptor gamma (RARg), RARG (gene 5916), sequence (P13631 whole entry, looked up, the tested form may be a part): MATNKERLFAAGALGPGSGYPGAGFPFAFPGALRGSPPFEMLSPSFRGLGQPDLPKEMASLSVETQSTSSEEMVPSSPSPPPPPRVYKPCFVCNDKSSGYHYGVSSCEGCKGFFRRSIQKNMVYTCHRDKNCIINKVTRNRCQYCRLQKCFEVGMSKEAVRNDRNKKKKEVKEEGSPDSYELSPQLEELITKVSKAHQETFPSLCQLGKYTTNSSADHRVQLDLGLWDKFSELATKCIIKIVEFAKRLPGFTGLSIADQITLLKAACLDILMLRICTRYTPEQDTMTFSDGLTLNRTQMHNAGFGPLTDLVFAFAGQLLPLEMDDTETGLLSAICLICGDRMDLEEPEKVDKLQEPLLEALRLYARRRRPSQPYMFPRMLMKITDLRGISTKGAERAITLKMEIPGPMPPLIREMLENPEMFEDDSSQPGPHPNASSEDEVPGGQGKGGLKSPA
Peroxisome proliferator-activated receptor gamma (Homo sapiens), sequence (P37231 whole entry, looked up, the tested form may be a part): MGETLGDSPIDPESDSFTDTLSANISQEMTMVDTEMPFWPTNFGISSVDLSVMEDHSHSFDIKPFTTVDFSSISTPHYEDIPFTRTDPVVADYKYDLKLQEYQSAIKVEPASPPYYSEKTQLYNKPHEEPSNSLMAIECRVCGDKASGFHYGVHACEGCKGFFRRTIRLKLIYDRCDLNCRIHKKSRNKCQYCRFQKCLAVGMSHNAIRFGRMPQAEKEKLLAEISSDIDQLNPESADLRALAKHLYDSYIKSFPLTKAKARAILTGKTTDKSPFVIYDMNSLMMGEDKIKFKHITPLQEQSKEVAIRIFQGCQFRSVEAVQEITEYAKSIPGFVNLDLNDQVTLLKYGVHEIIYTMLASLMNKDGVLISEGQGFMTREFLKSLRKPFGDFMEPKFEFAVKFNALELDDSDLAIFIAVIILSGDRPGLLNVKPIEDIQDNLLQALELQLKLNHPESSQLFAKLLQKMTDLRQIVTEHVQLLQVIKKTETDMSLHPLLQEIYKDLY

One assay addresses Peroxisome proliferator-activated receptor gamma (Homo sapiens) (UniProt P37231). The experiment in a line: ATG_PPARg_TRANS: Attagene TRANS-FACTORIAL HepG2 Assay for human Peroxisome Proliferator-activated Receptor-gamma (PPARg) (AID 2283007). The procedure, abridged:
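HepG2 cells transiently transfected with multiplexed GAL4-UAS reporter units and exogenous chimeric NR-Gal4 proteins; reporter mRNA quantified after 24 h compound exposure by RT-PCR, fluorescent labelling, HpaI digestion and capillary electrophoresis; gain-of-signal fitted versus DMSO baseline.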
As to `C=CC(C)(C)O`, the result was inactive.
On the same count and under the same terms, the value for `CC(C)C1CCC(O)CC1` (stereo unspecified) was “inactive”.
Same read-out and setting: the value for `O=c1[nH]c(=O)n([C@H]2CCCO2)cc1F` was “inactive”.
Still for that read-out and setting: the value for `COC(C)CCO` (stereo unspecified) was “inactive”; that for `O=[N+]([O-])c1ccc(C=Cc2ccc([N+](=O)[O-])cc2S(=O)(=O)O)c(S(=O)(=O)O)c1` was “inactive”.
Consider `CCCCCNCCCCC`, for which the result was inactive.
On to `CCCCCCCCCOC(C)=O`, for which the call was inactive.
For `CCCCC[Si](OCC)(OCC)OCC`, the outcome was inactive.
Still for that read-out and setting: under `CC(C)(CO)[N+](=O)[O-]` stands “inactive”.
A word on the AC50: it is the concentration giving half of the maximal activity seen. Turning to `N#Cc1nc(Cl)c(Cl)c(Cl)c1Cl`, the AC50 was 0.206 µM (active).
In the case of `CO[Si](CCCn1c(=O)n(CCC[Si](OC)(OC)OC)c(=O)n(CCC[Si](OC)(OC)OC)c1=O)(OC)OC`, the molecule was called inactive.
Still for that read-out and setting: under `CCOC(=S)SSC(=S)OCC` stands “inactive”.
With `CC(=O)OCC=Cc1ccccc1`, the AC50 was 9.38 µM (active).
Regarding `COc1ccc(NC(=O)CC(C)=O)cc1`, the molecule was called inactive.
As for `CCCCN`, the result was inactive.

For the next assay, the target named is Nuclear receptor subfamily 1 group I member 2 (Homo sapiens) (UniProt O75469). The experiment in a line: ATG_PXR_TRANS: Attagene TRANS-FACTORIAL HepG2 Assay for human Pregnane X Receptor (PXR) (AID 2283008). The essentials: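 Read-out is fluorescence of labelled reporter cDNA fragments separated by capillary electrophoresis after RT-PCR and HpaI digestion. Source: HepG2 cells carrying PXR-GAL4/UAS reporter constructs, treated 24 h; activity fitted upward relative to DMSO.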
Nuclear receptor subfamily 1 group I member 2 (Homo sapiens), sequence (O75469 whole entry, looked up, the tested form may be a part): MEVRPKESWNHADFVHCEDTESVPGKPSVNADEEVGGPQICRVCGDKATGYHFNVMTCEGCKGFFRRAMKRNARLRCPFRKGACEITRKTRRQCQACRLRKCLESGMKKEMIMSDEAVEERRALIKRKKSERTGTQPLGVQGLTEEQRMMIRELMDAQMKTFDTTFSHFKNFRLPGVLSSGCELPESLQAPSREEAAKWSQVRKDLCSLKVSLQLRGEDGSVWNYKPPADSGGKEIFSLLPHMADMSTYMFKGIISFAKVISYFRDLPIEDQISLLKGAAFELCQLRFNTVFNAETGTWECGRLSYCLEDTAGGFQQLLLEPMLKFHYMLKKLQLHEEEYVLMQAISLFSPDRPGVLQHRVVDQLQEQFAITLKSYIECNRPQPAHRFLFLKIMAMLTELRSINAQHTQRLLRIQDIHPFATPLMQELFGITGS
As to `CNCCO`, the call was inactive.
Still for that read-out and setting: under `C=C(C)C(=O)NCCCN(C)C` stands “inactive”; under `Cc1cccc(C)c1[N+](=O)[O-]`, “inactive”; under `C=CC(C)(C)O`, “inactive”.
The same measure, in the same setting: under `CC(C)C1CCC(O)CC1` (stereo unspecified) stands “inactive”.
On the same count and under the same terms, under `CC(C)(C)c1cc(CCC(=O)NN)cc(C(C)(C)C)c1O` stands “inactive”; under `O=C1C(c2[nH]c3ccc(S(=O)(=O)O)cc3c2O)=Nc2ccc(S(=O)(=O)O)cc21`, “inactive”; under `COC(C)CCO` (stereo unspecified), “inactive”.
On to `CC(C)(N)CO`, for which the result was inactive.
On the same count and under the same terms, the value for `CCCCCNCCCCC` was “inactive”.
Take `CC(C)Oc1ccccc1O`: the AC50 was 27.4 µM (active).
Consider `CCCCCCCCCOC(C)=O`, for which the call was inactive.
Regarding `CN(C)CCCN`, the call was inactive.
As for `CCCCC[Si](OCC)(OCC)OCC`, the AC50 is 7.48 µM (active).
For `CCCCCCOC(=O)CCCCC`, the molecule was called inactive.
The same measure, in the same setting: the value for `C=O` was “inactive”.
For `COc1c(Cl)c(Cl)c(Cl)c(Cl)c1Cl`, the AC50 was 10.3 µM (active).
The same measure, in the same setting: the value for `CC[Si](OC(C)=O)(OC(C)=O)OC(C)=O` was 7.32 µM (active).
With `CC(C)(CO)[N+](=O)[O-]`, the molecule was called inactive.
For the molecule `CN1Cc2c(N)cccc2C(c2ccccc2)C1` (stereo unspecified), the call was inactive.
On the same count and under the same terms, the value for `CO[Si](CCCn1c(=O)n(CCC[Si](OC)(OC)OC)c(=O)n(CCC[Si](OC)(OC)OC)c1=O)(OC)OC` was “inactive”.
Same read-out and setting: under `CC(=O)OCC=Cc1ccccc1` stands “inactive”; under `CC1(C)OC[C@@H]2O[C@@]3(C(=O)O)OC(C)(C)O[C@H]3[C@@H]2O1`, “inactive”; under `O=C(O)c1ccc(C(=O)O)cc1`, “inactive”.
Regarding `COc1ccc(NC(=O)CC(C)=O)cc1`, the result was inactive.
Regarding `CC[C@]12CCCN3CCc4c(n(c5ccccc45)[C@@](O)(C(=O)OC)C1)[C@@H]32`, the AC50 was 2.99 µM (active).
On to `Cc1ccc(C(=O)O)o1`, for which the outcome was inactive.
On to `CC(=O)C=CC1=C(C)CCCC1(C)C`, for which the AC50 is 1.02 µM (active).
`NCCOCCO`: the call was inactive.
Still for that read-out and setting: under `CC(=O)[O][Al][O]C(C)=O` stands “inactive”.

The next assay has as its target human Retinoic Acid Receptor gamma (RARg), RARG (gene 5916) (UniProt P13631). The experiment in a line: ATG_RARg_TRANS: Attagene TRANS-FACTORIAL HepG2 Assay for human Retinoic Acid Receptor gamma (RARg) (AID 2283009). The essentials: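 HepG2, RARg-GAL4 TRANS system, 24 h exposure; reporter mRNA by RT-PCR + CE fluorescence; increase over DMSO.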
As for `Cc1cccc(C)c1[N+](=O)[O-]`, the outcome was inactive.
As for `COC(C)CCO` (stereo unspecified), the call was inactive.
On the same count and under the same terms, under `CCCCCNCCCCC` stands “inactive”; under `CCCCC[Si](OCC)(OCC)OCC`, “inactive”.
The same measure, in the same setting: under `CCCCCCOC(=O)CCCCC` stands “inactive”.
Same read-out and setting: the value for `C=O` was “inactive”.
In the case of `CN1Cc2c(N)cccc2C(c2ccccc2)C1` (stereo unspecified), the call was inactive.
On the same count and under the same terms, under `CCCCNC(=O)NS(=O)(=O)c1ccc(N)cc1` stands “inactive”.

For a further assay, the target named is human RAR-related Orphan Receptor beta (RORb), RORB (gene 6096) (UniProt Q92753). The experiment in a line: ATG_RORb_TRANS: Attagene TRANS-FACTORIAL HepG2 Assay for human RAR-related Orphan Receptor beta (RORb) (AID 2283010). The essentials:
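In this TRANS-format test, human HepG2 cells express chimeric NR-Gal4 fusion proteins driving GAL4-UAS reporters. After 24 h dosing, reporter transcripts are measured by fluorescent RT-PCR/capillary electrophoresis, with DMSO as negative control.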
For `C=C(C)C(=O)NCCCN(C)C`, the outcome was inactive.
On the same count and under the same terms, the value for `Cc1cccc(C)c1[N+](=O)[O-]` was “inactive”.
Consider `O=[N+]([O-])c1ccc(C=Cc2ccc([N+](=O)[O-])cc2S(=O)(=O)O)c(S(=O)(=O)O)c1`, for which the result was inactive.
For `CC(C)Oc1ccccc1O`, the result was inactive.
Same read-out and setting: the value for `CCCCCCOC(=O)CCCCC` was “inactive”.
Still for that read-out and setting: under `CC[Si](OC(C)=O)(OC(C)=O)OC(C)=O` stands “inactive”; under `CC(C)(CO)[N+](=O)[O-]`, “inactive”; under `N#Cc1nc(Cl)c(Cl)c(Cl)c1Cl`, “inactive”.
The same measure, in the same setting: under `CC(=O)OCCOC(C)=O` stands “inactive”; under `CCCCN`, “inactive”; under `NCCOCCO`, “inactive”.
Turning to `CC(=O)[O][Al][O]C(C)=O`, the call was inactive.
The same measure, in the same setting: under `CCCCCCCCCCCCCCCCCC(=O)OCC(CC)CCCC` (stereo unspecified) stands “inactive”.
